# Assay results as given in the supplement of paper PMC10127200.
# Counter-ions that a name gives are not always drawn.
# How the values were obtained:
# Assay in all cases: Euclidean distance of Cell Painting phenotypic profile (signed KS, 77 features) to DMSO centroid (dimensionless distance); higher = stronger phenotypic change vs DMSO (phenoactivity)
# Conditions in all cases: 48 h; 5 or 10 uM (library dependent)
# 786-O = system: 786-O
# Summary of the method: (§1)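 Library compounds were applied at 10 or 5 uM, depending on the library, with 0.1% DMSO final, for 48 h to five cancer lines and a healthy fibroblast line. After staining, cells were imaged confocally at 20X across 9 fields per well, and Harmony extracted 77 features, each scored as a signed Kolmogorov-Smirnov statistic against vehicle wells on the same plate. Phenoactivity is the Euclidean distance between each profile and the median vehicle profile, with profiles first plate-position corrected, correlation-weighted and averaged over replicates at the top dose.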
# A549 = system: A549
# Summary of the method: as §1
# DU145 = system: DU145
# Summary of the method: as §1
# FB = system: FB
# Summary of the method: as §1
# HEPG2 = system: HEPG2
# Summary of the method: as §1
# OVCAR4 = system: OVCAR4
# Summary of the method: as §1
Structure (SMILES),Euclidean distance (786-O),Euclidean distance (A549),Euclidean distance (DU145),Euclidean distance (FB),Euclidean distance (HEPG2),Euclidean distance (OVCAR4)
O=c1ccc2ccc3occc3c2o1 [Isopsoralen],1.25,0.993,0.786,1.02,0.495,1.1
CN(C)C(=O)Oc1ccc[n+](C)c1 [Pyridostigmine Bromide],0.816,0.961,0.672,0.846,0.726,0.777
OC(c1ccccc1)(c1ccccc1)C1CCNCC1 [Azacyclonol],2.95,2.91,3.75,3.06,2.31,3.18
N#Cc1nn(-c2c(Cl)cc(C(F)(F)F)cc2Cl)c(N)c1[S+]([O-])C(F)(F)F (centres undefined) [Fipronil],0.855,1.11,0.897,1.05,0.591,0.894
O=C(O[C@H]1C[N+]2(CCCOc3ccccc3)CCC1CC2)C(O)(c1cccs1)c1cccs1 [Aclidinium Bromide],1.15,1.13,1.29,0.774,0.61,1.23
CCCN1CCO[C@@H]2c3cc(O)ccc3OC[C@H]21,0.455,0.629,0.762,0.945,0.824,0.818
C#C[C@]1(O)C=C[C@H]2[C@@H]3CCC4=CC(=O)CC[C@@H]4[C@H]3CC[C@@]21CC [Gestodene],1.29,0.869,2.08,1.08,2.49,1.33
C=C[C@H]1CN2CC[C@H]1C[C@H]2[C@H](O)c1ccnc2ccccc12 [Cinchonidine],1.49,0.828,1.16,1.09,0.521,1.1
CC(=O)OC12COC1CC(O)C1(C)C(=O)C(O)C3=C(C)C(O)CC(O)(C(OC(=O)c4ccccc4)C21)C3(C)C (centres undefined) [10-Deacetylbaccatin-III],1.79,1.11,0.834,1.7,1.38,1.4
C[C@]12CCC(=O)C[C@@H]1CC[C@@H]1[C@@H]2CC[C@]2(C)[C@@H](O)CC[C@@H]12 [Dihydrotestosterone(DHT)],1.54,0.944,0.925,0.775,0.429,0.677
Cc1cc2c(C(C)C)c(O)c(O)c(C=O)c2c(O)c1-c1c(C)cc2c(C(C)C)c(O)c(O)c(C=O)c2c1O [Gossypol],2.34,2.66,0.576,1.05,0.654,1.74
Cc1cccc(C)c1NC1=NCCCS1 [Xylazine],1.17,0.386,1.01,0.632,0.887,0.579
C=CC1CN2CCC1CC2C(O)c1ccnc2ccccc12 (centres undefined),1.34,0.884,1.11,0.875,0.638,1.13
CN[C@@H]1[C@@H](O)[C@@H](O[C@@H]2[C@@H](O)[C@H](O[C@H]3O[C@H](CN)CC[C@H]3N)[C@@H](N)C[C@H]2N)OC[C@]1(C)O.CN[C@@H]1[C@@H](O)[C@@H](O[C@@H]2[C@@H](O)[C@H](O[C@H]3O[C@H]([C@@H](C)N)CC[C@H]3N)[C@@H](N)C[C@H]2N)OC[C@]1(C)O.CN[C@@H]1[C@@H](O)[C@@H](O[C@@H]2[C@@H](O)[C@H](O[C@H]3O[C@H]([C@@H](C)NC)CC[C@H]3N)[C@@H](N)C[C@H]2N)OC[C@]1(C)O [Gentamicin Sulfate],1.29,1.18,1.22,0.978,0.832,1.02
Oc1cccc2cccnc12 [8-Hydroxyquinoline],4.55,1.4,2.11,6.09,1.99,1.56
COc1ccc(C=O)cc1 [p-Anisaldehyde],1.24,0.754,0.627,0.751,0.785,1.16
CC(CCc1ccccc1)NC(C)C(O)c1ccc(O)cc1 (centres undefined) [Nylidrin Hydrochloride],1.45,1.2,1.38,1.11,1.29,1.34
C[S+]([O-])CCCCN=C=S (centres undefined) [sulforaphane],1.73,1.68,1.89,2.33,2.6,1.58
CCCN1C[C@H](CSC)C[C@@H]2c3cccc4[nH]cc(c34)C[C@H]21 [Pergolide mesylate],0.662,0.713,1.01,0.92,2.27,1.02
CC(C)NCC(O)c1ccccc1Cl (centres undefined) [Clorprenaline HCl],1.06,1.11,0.599,1.22,0.405,1.29
NCC(O)c1ccc(O)cc1 (centres undefined) [(+.-)-Octopamine HCl],1.71,0.639,0.896,0.934,0.45,1.03
C/C=C(\C)C(=O)N[C@@H](c1ccccc1)[C@@H](O)C(=O)O[C@H]1C[C@@]2(O)[C@@H](OC(=O)c3ccccc3)[C@@H]3[C@]4(OC(C)=O)CO[C@@H]4C[C@H](O)[C@@]3(C)C(=O)[C@H](OC(C)=O)C(=C1C)C2(C)C [Cephalomannine],2.74,3.24,3.48,2.32,2.11,2.98
O=C1CC[C@@]2(O)[C@H]3Cc4ccc(O)c5c4[C@@]2(CCN3CC2CC2)[C@H]1O5 [Naltrexone HCl],1.26,0.818,0.868,0.982,1.84,1.99
COc1cc([C@@H]2c3cc4c(cc3[C@H](O)[C@H]3COC(=O)[C@@H]23)OCO4)cc(OC)c1OC [Picropodophyllin (PPP)],3.35,2.64,4.34,2.74,3.95,3.14
N[C@@H]1C[C@H]1c1ccccc1 [Tranylcypromine (2-PCPA) HCl],1.2,1.52,1.36,2.02,1.47,1.76

Structure (SMILES),Euclidean distance (786-O),Euclidean distance (A549),Euclidean distance (DU145),Euclidean distance (FB),Euclidean distance (HEPG2),Euclidean distance (OVCAR4)
Cc1cccc(C(C)c2c[nH]cn2)c1C (centres undefined) [Medetomidine HCl],0.819,0.591,0.87,0.682,0.602,1.07
CC1(C)CC(O)CC(C)(C)N1[O] [Tempol],0.822,0.85,1.18,1.49,0.827,0.934
c1ccc2c(c1)Sc1ccccc1N2CC1CN2CCC1CC2 (centres undefined) [Mequitazine],2.14,1.44,1.35,2.64,2.43,1.19
NC(=O)CN1CCCC1=O [Piracetam],1.42,0.813,0.735,1.08,0.792,1.01
COc1ccc(C(=O)O)cc1OC [Veratric acid],0.978,0.85,1.2,0.896,1.05,0.931
COc1cc2c(cc1OC)C1CC(=O)C(CC(C)C)CN1CC2 (centres undefined) [Tetrabenazine (Xenazine)],0.961,1.86,0.948,1.12,1.74,1.45
CC(NC(C)(C)C)C(=O)c1cccc(Cl)c1 (centres undefined) [Amfebutamone HCl],1.4,1.06,0.536,1.05,0.846,1.45
C/C(=C\c1csc(C)n1)[C@@H]1C[C@@H]2O[C@@H]2CCC[C@H](C)[C@H](O)[C@@H](C)C(=O)C(C)(C)[C@@H](O)CC(=O)O1 [Epothilone A],3.01,2.89,4.3,2.5,2.34,3.02
N=C(N)NN [Aminoguanidine hydrochloride],0.96,1.11,0.602,0.888,0.598,0.998
C[C@]12CC[C@@H](O)C[C@@H]1CC[C@@H]1[C@@H]2CC[C@]2(C)C(=O)CC[C@@H]12 [Androsterone],1.51,0.773,1.2,1.28,0.665,1.07
O=[N+]([O-])O[C@@H]1CO[C@H]2[C@@H]1OC[C@@H]2O [Isosorbide Mononitrate],1.15,1.13,0.879,0.9,0.868,0.962
Cc1cc(C2=NOC(c3cc(Cl)cc(Cl)c3)(C(F)(F)F)C2)ccc1C(=O)NCC(=O)NCC(F)(F)F (centres undefined) [Fluralaner],1.38,1.29,1.17,1.44,0.786,1.36
CNC(C)Cc1ccccc1OC (centres undefined) [Methoxyphenamine Hydrochloride],0.913,1.83,0.725,1.38,0.34,2.5
CN1CCC(c2c[nH]c3ccc(O)cc23)CC1,0.692,0.484,1.17,0.749,2.09,0.873
C#C[C@]1(OC(=O)CCCCCC)CC[C@H]2[C@@H]3CCC4=CC(=O)CC[C@@H]4[C@H]3CC[C@@]21C [Norethisterone Enanthate],2.37,2.5,3.85,1.34,2.23,1.22
CCNC1(c2cccs2)CCCCC1=O (centres undefined) [Tiletamine Hydrochloride],1.22,1.39,1.26,1.39,0.678,1.75
Cn1c(CCCCCCC(=O)NO)nc2cc(N(CCCl)CCCl)ccc21 [Tinostamustine(EDO-S101)],3.61,3.53,3.45,2.57,2.74,3.16
CCCCCCC(=O)O[C@H]1CC[C@H]2[C@@H]3CCC4=CC(=O)CC[C@]4(C)[C@H]3CC[C@]12C [Testosterone Enanthate],0.918,0.756,0.828,0.666,0.553,1.49
Cn1c(COP(=O)(NCCBr)NCCBr)cnc1[N+](=O)[O-] [Evofosfamide (TH-302)],1.45,2.69,0.904,1.3,1.86,2.84
Cc1sc2c(c1C)C(c1ccc(Cl)cc1)=N[C@@H](CC(=O)Nc1ccc(O)cc1)c1nnc(C)n1-2,2.95,2.08,2.15,4.11,1.91,1.77
CCC(COC(=O)c1cc(OC)c(OC)c(OC)c1)(c1ccccc1)N(C)C (centres undefined) [Trimebutine],0.93,0.4,0.604,0.704,1.26,0.747
Cn1cc(C2=C(c3cn(C4CCN(Cc5ccccn5)CC4)c4ccccc34)C(=O)NC2=O)c2ccccc21,1.96,3.16,1.32,0.965,0.683,1.79
CC(=O)NC1CCSC1=O (centres undefined) [Citiolone],1.19,0.873,0.825,1.06,0.461,1.71
CN1CCN(c2nc3ccccc3nc2Cl)CC1,0.803,1.25,1.04,0.897,0.638,1.52
